Laboratory results: ChEMBL document CHEMBL1961873, “Compounds: GSK PKIS; Assays: Nanosyn kinase panel” (2012)

Molecular target: T1, Tyrosine-protein kinase JAK3 (Homo sapiens) (UniProt P52333)
T1 sequence (whole entry): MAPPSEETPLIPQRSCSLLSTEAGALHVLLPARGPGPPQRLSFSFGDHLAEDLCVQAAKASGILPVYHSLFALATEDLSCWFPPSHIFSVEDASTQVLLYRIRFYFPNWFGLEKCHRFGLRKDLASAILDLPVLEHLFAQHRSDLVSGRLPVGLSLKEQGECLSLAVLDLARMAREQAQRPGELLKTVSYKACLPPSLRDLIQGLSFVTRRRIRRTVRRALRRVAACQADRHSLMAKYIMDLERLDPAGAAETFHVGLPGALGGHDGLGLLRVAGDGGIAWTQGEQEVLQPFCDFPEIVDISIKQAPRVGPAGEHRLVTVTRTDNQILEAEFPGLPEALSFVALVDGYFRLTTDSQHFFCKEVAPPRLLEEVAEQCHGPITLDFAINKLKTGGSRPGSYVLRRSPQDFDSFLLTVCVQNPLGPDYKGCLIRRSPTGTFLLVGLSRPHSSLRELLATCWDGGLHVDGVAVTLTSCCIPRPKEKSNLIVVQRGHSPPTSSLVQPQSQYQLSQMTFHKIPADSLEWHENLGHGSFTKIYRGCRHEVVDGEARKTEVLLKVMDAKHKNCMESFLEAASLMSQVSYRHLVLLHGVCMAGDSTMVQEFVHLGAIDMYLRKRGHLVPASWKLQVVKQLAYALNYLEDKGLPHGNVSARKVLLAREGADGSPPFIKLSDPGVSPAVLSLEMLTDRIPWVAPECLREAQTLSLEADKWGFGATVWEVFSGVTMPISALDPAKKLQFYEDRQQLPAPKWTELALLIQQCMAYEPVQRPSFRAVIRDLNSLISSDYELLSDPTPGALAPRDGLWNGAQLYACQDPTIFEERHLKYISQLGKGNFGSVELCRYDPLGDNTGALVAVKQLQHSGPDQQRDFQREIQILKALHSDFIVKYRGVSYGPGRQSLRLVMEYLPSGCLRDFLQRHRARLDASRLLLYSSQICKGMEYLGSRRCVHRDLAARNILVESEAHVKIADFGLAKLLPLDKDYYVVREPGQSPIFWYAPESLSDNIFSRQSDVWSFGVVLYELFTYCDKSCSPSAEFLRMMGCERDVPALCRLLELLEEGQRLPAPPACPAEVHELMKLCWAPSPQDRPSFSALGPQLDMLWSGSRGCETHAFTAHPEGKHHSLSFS
Conditions: at 0.1 µM

Row | Structure (SMILES) | inhibition [%]
1 | CCN(CC)Cc1ccc(Nc2nccc(-c3cnn4ncccc34)n2)cc1 | -3.13
2 | CCC(=O)Nc1ccc(C)c(-c2ccc(C(=O)NCC3CC3)cc2)c1 | -1.95
3 | COc1cc(C)c(N(C)C(=O)CN(C)C)cc1Nc1nc(Nc2cccc(F)c2C(N)=O)c2cc[nH]c2n1 | -3.43
4 | CCc1cccc(CC)c1/C=C/c1cncc(C(=O)NC)c1 | -1.8
5 | COc1ccc2cc(-c3c(-c4ccncc4)nc(-c4ccc(S(C)(=O)=O)cc4C)n3C)ccc2c1 | -0.96
6 | Cc1nnc(-c2ccc(C)c(-c3ccc(C(=O)NCc4ccc(Cl)cc4)cc3)c2)o1 | -4.26
7 | COc1cc(Nc2ncc(-c3ccccc3)o2)cc(OC)c1OC | -0.1
8 | NCc1ccc(-n2c(-c3nonc3N)nc3cnccc32)cc1 | -0.04
9 | COc1cc2ncn(-c3cc(OCCc4ccccc4)c(C(N)=O)s3)c2cc1OC | -0.27
10 | O=C(Nc1ccc(Oc2ccc3[nH]c(NC(=O)c4ccccc4)nc3c2)cc1)Nc1cc(C(F)(F)F)ccc1F | -0.16
11 | O=C1Nc2ccc(I)cc2C1=Cc1cc(Br)c(O)c(Br)c1 | -0.81
12 | C[C@@H](Oc1cc(-n2cnc3ccc(OCC4CCN(C)CC4)cc32)sc1C(N)=O)c1ccccc1Cl | -1.46
13 | CN(C)CCOc1ccc(-c2cc(-c3ccc4c(c3)CCC4=NO)c(-c3ccncc3)o2)cc1 | -0.61
14 | O=C1NC(=O)C(c2cccc(Cl)c2)=C1Nc1ccc(Cl)c(C(=O)O)c1 | -0.9
15 | NS(=O)(=O)c1ccc(N/N=C2\C(=O)Nc3ccc(C(=O)NCCCn4ccnc4)cc32)cc1 | -2
16 | COc1cc(Nc2ncc3c(C)nc(-c4cccc(C(F)(F)F)c4)n3n2)cc(OC)c1OC | -0.52
17 | NS(=O)(=O)c1ccc(Nc2cc(-c3ccc(O)c(F)c3)n[nH]2)cc1 | 0.11

Row | Structure (SMILES) | inhibition [%]
18 | CCc1ccc(Oc2nccc(-c3c(-c4ccc(F)cc4)ncn3C3CCNCC3)n2)cc1 | -1.25
19 | CN1CCN(CCCNc2nc3ccc(Oc4ccc(NC(=O)Nc5cc(C(F)(F)F)ccc5F)cc4)cc3[nH]2)CC1 | -2.58
20 | Fc1ccc(-c2ncn(C3CCNCC3)c2-c2ccnc(Oc3ccc(F)c(F)c3)n2)cc1 | -5.49
21 | NC(=O)Cc1ccccc1Oc1nccc(-c2c(-c3ccc(F)cc3)ncn2C2CCNCC2)n1 | -1.1
22 | FC(F)(F)c1cccc(Nc2nccc(-c3cnn4nc(-c5ccccc5)ccc34)n2)c1 | -1.84
23 | COc1cccc(/C=N/Nc2ncnc3c2cnn3-c2cccc(OC)c2)c1 | -1.99
24 | CN(c1ccc(NC(=O)Nc2c(Cl)cccc2Cl)cc1)c1ccnc(Nc2cccc(CS(C)(=O)=O)c2)n1 | 0.53
25 | Cc1ccc(NC(=O)c2ccoc2)cc1-c1ccc(C(=O)NCC2CC2)cc1 | -1.84
26 | COC(=O)Nc1nc2ccc(Sc3ccc(NC(=O)Nc4cc(C(F)(F)F)ccc4F)cc3)cc2[nH]1 | -1.15
27 | COc1cc(Nc2ncc3c(C)nc(-c4cccc(Oc5ccccc5)c4)n3n2)cc(OC)c1OC | 0.02
28 | CCS(=O)(=O)c1ccc(OC)c(Nc2ncc(-c3cccc(-c4ccccc4F)c3)o2)c1 | 1.2
29 | Cc1ccc(C(=O)NC(C)C)cc1-c1ccc(C(=O)NCC2CC2)cc1 | 0.73
30 | CS(=O)(=O)CCNCc1ccc(-c2ccc3ncnc(Nc4ccc(OCc5ccccc5)c(Br)c4)c3c2)o1 | -5.54
31 | O=C(Nc1n[nH]c2cc(-c3ccccc3)ccc12)C1CC1 | -1.69
32 | COc1ccc(C2=C(N3CCc4ccccc43)C(=O)NC2=O)cc1 | -0.7
33 | NC(=O)c1cc(-c2ccc(F)cc2)cc(-c2ccncc2)c1N | -0.87
34 | COc1cc2ncn(-c3cc(OCc4cccs4)c(C(N)=O)s3)c2cc1OC | -2.77

Molecular target: T1, Tyrosine-protein kinase JAK3 (Homo sapiens)
Conditions: at 1 µM

Row | Structure (SMILES) | inhibition [%]
35 | CCN(CC)Cc1ccc(Nc2nccc(-c3cnn4ncccc34)n2)cc1 | 14.2
36 | CCC(=O)Nc1ccc(C)c(-c2ccc(C(=O)NCC3CC3)cc2)c1 | -0.85
37 | COc1cc(C)c(N(C)C(=O)CN(C)C)cc1Nc1nc(Nc2cccc(F)c2C(N)=O)c2cc[nH]c2n1 | -3.47
38 | CCc1cccc(CC)c1/C=C/c1cncc(C(=O)NC)c1 | 0.86
39 | COc1ccc2cc(-c3c(-c4ccncc4)nc(-c4ccc(S(C)(=O)=O)cc4C)n3C)ccc2c1 | -0.93
40 | Cc1nnc(-c2ccc(C)c(-c3ccc(C(=O)NCc4ccc(Cl)cc4)cc3)c2)o1 | -4.85
41 | COc1cc(Nc2ncc(-c3ccccc3)o2)cc(OC)c1OC | 12.7
42 | NCc1ccc(-n2c(-c3nonc3N)nc3cnccc32)cc1 | 1.57
43 | COc1cc2ncn(-c3cc(OCCc4ccccc4)c(C(N)=O)s3)c2cc1OC | -0.4
44 | O=C(Nc1ccc(Oc2ccc3[nH]c(NC(=O)c4ccccc4)nc3c2)cc1)Nc1cc(C(F)(F)F)ccc1F | 9.29
45 | O=C1Nc2ccc(I)cc2C1=Cc1cc(Br)c(O)c(Br)c1 | -3.69
46 | C[C@@H](Oc1cc(-n2cnc3ccc(OCC4CCN(C)CC4)cc32)sc1C(N)=O)c1ccccc1Cl | 29.3
47 | CN(C)CCOc1ccc(-c2cc(-c3ccc4c(c3)CCC4=NO)c(-c3ccncc3)o2)cc1 | 1.8
48 | O=C1NC(=O)C(c2cccc(Cl)c2)=C1Nc1ccc(Cl)c(C(=O)O)c1 | 9.29
49 | NS(=O)(=O)c1ccc(N/N=C2\C(=O)Nc3ccc(C(=O)NCCCn4ccnc4)cc32)cc1 | 18.8
50 | COc1cc(Nc2ncc3c(C)nc(-c4cccc(C(F)(F)F)c4)n3n2)cc(OC)c1OC | 4.91
51 | NS(=O)(=O)c1ccc(Nc2cc(-c3ccc(O)c(F)c3)n[nH]2)cc1 | 8.25

Row | Structure (SMILES) | inhibition [%]
52 | CCc1ccc(Oc2nccc(-c3c(-c4ccc(F)cc4)ncn3C3CCNCC3)n2)cc1 | -0.22
53 | CN1CCN(CCCNc2nc3ccc(Oc4ccc(NC(=O)Nc5cc(C(F)(F)F)ccc5F)cc4)cc3[nH]2)CC1 | 0.29
54 | Fc1ccc(-c2ncn(C3CCNCC3)c2-c2ccnc(Oc3ccc(F)c(F)c3)n2)cc1 | -1.81
55 | NC(=O)Cc1ccccc1Oc1nccc(-c2c(-c3ccc(F)cc3)ncn2C2CCNCC2)n1 | 0.74
56 | FC(F)(F)c1cccc(Nc2nccc(-c3cnn4nc(-c5ccccc5)ccc34)n2)c1 | -0.12
57 | COc1cccc(/C=N/Nc2ncnc3c2cnn3-c2cccc(OC)c2)c1 | -2.7
58 | CN(c1ccc(NC(=O)Nc2c(Cl)cccc2Cl)cc1)c1ccnc(Nc2cccc(CS(C)(=O)=O)c2)n1 | 2.77
59 | Cc1ccc(NC(=O)c2ccoc2)cc1-c1ccc(C(=O)NCC2CC2)cc1 | -0.47
60 | COC(=O)Nc1nc2ccc(Sc3ccc(NC(=O)Nc4cc(C(F)(F)F)ccc4F)cc3)cc2[nH]1 | 2.49
61 | COc1cc(Nc2ncc3c(C)nc(-c4cccc(Oc5ccccc5)c4)n3n2)cc(OC)c1OC | 1.74
62 | CCS(=O)(=O)c1ccc(OC)c(Nc2ncc(-c3cccc(-c4ccccc4F)c3)o2)c1 | 13.9
63 | Cc1ccc(C(=O)NC(C)C)cc1-c1ccc(C(=O)NCC2CC2)cc1 | 1.51
64 | CS(=O)(=O)CCNCc1ccc(-c2ccc3ncnc(Nc4ccc(OCc5ccccc5)c(Br)c4)c3c2)o1 | -5.98
65 | O=C(Nc1n[nH]c2cc(-c3ccccc3)ccc12)C1CC1 | 0.16
66 | COc1ccc(C2=C(N3CCc4ccccc43)C(=O)NC2=O)cc1 | 1.63
67 | NC(=O)c1cc(-c2ccc(F)cc2)cc(-c2ccncc2)c1N | -2.1
68 | COc1cc2ncn(-c3cc(OCc4cccs4)c(C(N)=O)s3)c2cc1OC | -0.29
